# Test results: PubChem BioAssay
# Values joined by “and” are separate entries in the source; they are usually repeats but may differ in a detail not shown here. Identical values can stand only once. Active and inactive are the calls of the source. Unless noted, no rule for the calls is given here.
# Legend:
# [1] = P. berghei load reduction in hepatocytes – cell-based, HepG2, luciferase luminescence, HepG2 viability, primary screen (AID 624349; in the data active = parasite load remaining mostly below about 12%, no sharp cut-off; inactive = mostly above about 10%;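 also: 100% = mean of DMSO negative control wells on the same plate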); details: P. berghei liver stage in HepG2, luciferase luminescence, concentration not given here; parasite load remaining: stronger effect = lower value; viability: measured here: HepG2 viability without parasites
# [2] = signal quenchers or enhancers, Cy5 substrate/SSB – biochemical, NIH Clinical Collection, E. coli SSB, artefact control for HCV NS3 helicase inhibitor project (AID 743268); details: Cy5-oligo bound E. coli SSB, fluorescence interference
# [3] = system: Hepatitis C virus NS3 helicase; test: blockers of NS3h binding to DNA – biochemical, fluorescence polarization, NIH Clinical Collection, primary screen (AID 743270); details: NS3 helicase binding to Cy5-dT15 DNA, stronger effect = higher value, concentration not given here
# [4] = target: Single-stranded DNA-binding protein (Escherichia coli (strain K12)) (UniProt P0AGE0); test: SSB-ssDNA binding inhibitors – biochemical, fluorescence polarization, NIH Clinical Collection, counter-screen for HCV NS3 helicase inhibitor project (AID 743271; in the data active = inhibition above about 28%); details: E. coli SSB-DNA binding, stronger effect = higher value, concentration not given here
# [5] = compounds distorting NS3 helicase fluorescence signal – biochemical, NIH Clinical Collection, artefact control for HCV NS3 helicase inhibitor project (AID 743272); details: fluorescence interference counterscreen, HCV NS3 helicase assay; stronger effect = lower value;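 also: HCV NS3 helicase with a Cy5 labelled single stranded DNA probe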
# [6] = system: Neuropilin-2 / VEGF-C interaction (human); test: small molecules blocking Neuropilin-2/VEGF-C interaction – biochemical, microplate binding format, z-score (AID 743281); details: microplate NRP2/VEGF-C binding assay; stronger effect = lower value
# [7] = Wnt pathway potentiators raising nuclear beta-catenin – imaging, WNT3A-conditioned medium, mouse C2C12, NPC library, primary screen (AID 1117326; in the data active = nuclear beta-catenin stimulation mostly above about 4.2%, no sharp cut-off; inactive = mostly below about 10%); details: stronger effect = higher value
# [8] = stimulators of insulin release from INS-1E, primary screen, cell-based, 5 mM glucose, NPC library (AID 1117329;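 active = compound raises insulin release from rat beta cells at 5 mM glucose, no numeric limit stated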); details: rat INS-1E insulin secretion, at 10 µM, stronger effect = higher value
# [9] = growth inhibition of GSK3B-pretreated HCT116 cells – cell-based, CellTiter-Glo, 0.2 to 20 µM (AID 1117336;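 active = compounds lowering colon cancer cell viability after pretreatment blocking the GSK3B kinase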); details: HCT116 viability after GSK3B inhibitor, at 20 µM, stronger effect = higher value
# [10] = inhibition of endothelial tube formation, primary screen, imaging, VEGF stimulated, CD31 staining, tube area, NPC library (AID 1117340;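 active = compound that reduces growth-factor-driven endothelial tube area in a mixed cell culture, no cutoff stated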); details: VEGF-stimulated ADSC/ECFC co-culture, at 10 µM, stronger effect = higher value
# [11] = GLP1 release stimulators, primary, NCI-H716, NPC library (AID 1117341;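 active = compound raises GLP1 secretion from the human gut endocrine cells, with no numeric limit stated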); details: NCI-H716 cells, at 10 µM, stronger effect = higher value
# [12] = HCT116 colon cancer cell growth inhibition, primary screen, CellTiter-Glo luminescence, NPC library (AID 1117342;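 active = compounds that lower survival of HCT116 colon cancer cells in the luminescence readout, no numeric limit stated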); details: at 20 µM (top of the series)
# [13] = reduced SW480 viability measured with CellTiter-Glo, NPC library, primary (AID 1117343;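 active = compounds that lower viability of the colon cancer cells in the luminescence readout, with no numeric limit stated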); details: CellTiter-Glo luminescence; at 20 µM (top of the series)
# [14] = NPC library primary testing for decreased DLD-1 cell viability via CellTiter-Glo (AID 1117346;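 active = compounds that lower survival of DLD-1 colon cancer cells in the luminescence readout, no cutoff given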); details: DLD-1 viability, CellTiter-Glo luminescence; at 20 µM (top of the series)
# [15] = system: Hepatitis C virus NS3 helicase; test: blockers of NS3h binding to ssDNA – biochemical, fluorescence polarization, LOPAC1280 library, primary screen (AID 687035; in the data active = inhibition above about 37%); details: Purified HCV NS3 helicase, Cy5-dT15 ssDNA binding fluorescence polarization; stronger effect = higher value; concentration not given here
# [16] = compounds altering Cy5-DNA-NS3h complex signal – biochemical, LOPAC1280, artefact control for HCV NS3 helicase inhibitor project (AID 687037); details: Cy5-DNA-NS3h complex fluorescence interference counterscreen
SMILES,parasite load remaining [1],viability [1],fluorescence ratio [2],inhibition [3],inhibition [4],fluorescence ratio [5],z-score [6],nuclear beta-catenin stimulation ([7]; at 10 µM),"nuclear beta-catenin stimulation ([7]; stimulation, at 2 µM)",insulin secretion stimulation [8],viability decrease [9],tube area decrease [10],GLP1 secretion stimulation [11],inhibition of viability [12],viability decrease (inhibition) [13],viability decrease (inhibition) [14],inhibition [15],fluorescence ratio (interference) [16]
Nc1[nH]c(=O)ncc1F,85.3% (inactive) and 51.1% (inactive) and 109% (inactive),93.3% and 117% and 86.7%,1.01 (inactive),-6.73% (inactive),-1.64% (inactive),0.97 (inactive),-0.751 (inactive),0.9% (inactive),1.7%,-1.8% (inactive),-5.1% (inactive),-15.9% (inactive),2.3% (inactive),-15.1% (inactive),-13.1% (inactive),-0.9% (inactive),,
CC1CCN(CCCC(=O)c2ccc(F)cc2)CC1,55.3% (inactive),68.6%,1 (inactive),-3.71% (inactive),1.97% (inactive),0.99 (inactive),1.36 (inactive),1.8% (inactive),0.7%,8.9% (inactive),5.7% (inactive),10.4% (inactive),-0.3% (inactive),45.7% (inactive),23.2% (inactive),37.1% (inactive),,
COc1ccc(CN2CCN(C(c3ccc(F)cc3)c3ccc(F)cc3)CC2)c(OC)c1OC,0.425% (inactive) and 2.35% (inactive),59.6% and 66%,1 (inactive),1.19% (inactive),7.6% (inactive),0.91 (inactive),0.136 (inactive),8.4% (inactive),5.6%,1.6% (inactive),108% (active),-1.5% (inactive),2.3% (inactive),110% (active),133% (active),101% (active),,
COc1cc(C(=O)NC2CCCNC2)cc(OC)c1OC (centres undefined),134% (inactive),80.6%,1 (inactive),2.77% (inactive),2.98% (inactive),0.98 (inactive),-0.315 (inactive),22.4% (inactive),2.8%,1.6% (inactive),-5.2% (inactive),0.1% (inactive),3.3% (inactive),0.8% (inactive),37.5% (inactive),15.8% (inactive),,
Nc1c2c(nc3c1CCC3)CCCC2,74.2% (inactive),68.8%,0.99 (inactive),2.77% (inactive),1.44% (inactive),0.9 (inactive),-0.236 (inactive),0.3% (inactive),0.3%,21.2% (active),-1.35% (inactive),20.5% (inactive),4.4% (inactive),1% (inactive),4.4% (inactive),-5.95% (inactive),,
COc1cc2c(cc1OC)C(=O)C(CC1CCN(Cc3ccccc3)CC1)C2 (centres undefined),49.6% (inactive) and 67.4% (inactive),93.5% and 63.1%,1.07 (inactive),1.98% (inactive),1.44% (inactive),1.04 (inactive),0.0126 (inactive),-1% (inactive),-0.2%,1.25% (inactive),22.6% (inactive),17.7% (inactive),6.3% (inactive),49.6% (inactive),69.8% (active),38.5% (inactive),,
COC(=O)C1=C(C)NC(C)=C(C(=O)OC(C)C)C1c1cccc2nonc12 (centres undefined),105% (inactive) and 85.6% (inactive),74.3% and 66.7%,1.01 (inactive),6.73% (inactive),4.52% (inactive),0.98 (inactive),-2.69 (inactive),28.6% (inactive),0.3%,-0.7% (inactive),-4.5% (inactive),13.7% (inactive),-2.4% (inactive),48.4% (inactive),20.8% (inactive),11.2% (inactive),,
O=C1Nc2ccc(Cl)cc2[C@@](C#CC2CC2)(C(F)(F)F)O1,46.6% (inactive) and 8.97% (inactive),69% and 64.5%,0.99 (inactive),5.15% (inactive),6.06% (inactive),0.99 (inactive),0.939 (inactive),-0.8% (inactive),3.6%,11.3% (inactive),86.5% (active),-16% (inactive),21% (active),87.9% (active),114% (active),49.4% (inactive),,
Nc1nc(N)nc(-c2cc(Cl)ccc2Cl)n1,141% (inactive) and 22.8% (inactive),129% and 67.5%,1.05 (inactive),-1.19% (inactive),2.21% (inactive),1.02 (inactive),0.00875 (inactive),0.6% (inactive),0.3%,2% (inactive),20.3% (inactive),-11.3% (inactive),-1.2% (inactive),-27.9% (inactive),-12.5% (inactive),-18.2% (inactive),,
O=C1[C@H]2CCCC[C@H]2C(=O)N1CCCCN1CCN(c2nsc3ccccc23)CC1,42.7% (inactive),60.1%,1 (inactive),0.4% (inactive),-2.41% (inactive),0.96 (inactive),-0.553 (inactive),10.9% (inactive),1%,5.5% (inactive),70.3% (active),25.8% (inactive),9% (inactive),88.1% (active),115% (active),99.8% (active),,
Cn1c(NCCN(CCO)CCCc2ccc([N+](=O)[O-])cc2)cc(=O)n(C)c1=O,109% (inactive) and 18.9% (inactive),77.5% and 73.5%,0.99 (inactive),0.4% (inactive),1.44% (inactive),0.97 (inactive),0.0586 (inactive),0.1% (inactive),0.3%,-5.7% (inactive),38.3% (inactive),1.8% (inactive),2.9% (inactive),26.6% (inactive),44.3% (inactive),14.1% (inactive),,
OCCOCCN1CCN(C2=Nc3ccccc3Sc3ccccc32)CC1,49.4% (inactive) and 94% (inactive) and 56.9% (inactive),95.1% and 77.7% and 206%,1.02 (inactive),1.98% (inactive),1.44% (inactive),0.95 (inactive),0.105 (inactive),3.8% (inactive),2.1%,2.8% (inactive),-12.8% (inactive),18.9% (inactive),2.3% (inactive),10.6% (inactive),14% (inactive),7.8% (inactive),,
C[C@H]1COc2c(C3(N)CC3)c(F)cc3c(=O)c(C(=O)O)cn1c23,143% (inactive) and 21.7% (inactive),89.8% and 67.5%,1.05 (inactive),5.15% (inactive),-0.1% (inactive),1.02 (inactive),0.653 (inactive),1.2% (inactive),0.2%,-0.9% (inactive),-4.4% (inactive),2.8% (inactive),4.2% (inactive),-19.1% (inactive),43.9% (inactive),24.9% (inactive),,
CC(C)c1nc(CN(C)C(=O)N[C@H](C(=O)N[C@@H](Cc2ccccc2)C[C@H](O)[C@H](Cc2ccccc2)NC(=O)OCc2cncs2)C(C)C)cs1,53.8% (inactive),79.2%,1.03 (inactive),3.56% (inactive),9.91% (inactive),0.89 (inactive),0.723 (inactive),7.7% (inactive),5.1%,0.2% (inactive),33.5% (inactive),-13.5% (inactive),-0.8% (inactive),67.7% (active),4.9% (inactive),19.4% (inactive),,
O=C(NCCO[N+](=O)[O-])c1cccnc1,31.4% (inactive) and 90.9% (inactive) and 44.6% (inactive),48.5% and 74.2% and 98.5%,1.04 (inactive),1.19% (inactive),0.67% (inactive),1.02 (inactive),-0.101 (inactive),-0.4% (inactive),-0.5%,1.2% (inactive),-0.2% (inactive),-25.1% (inactive),-1.4% (inactive),6% (inactive),0.2% (inactive),-3.2% (inactive),,
CNNCc1ccc(C(=O)NC(C)C)cc1,101% (inactive) and 80.5% (inactive) and 21.4% (inactive),76.9% and 70.8% and 66.5%,1.04 (inactive),1.19% (inactive),-0.1% (inactive),1.02 (inactive),-0.83 (inactive),-2% (inactive),1%,0.5% (inactive),-8.6% (inactive),0.7% (inactive),-0.6% (inactive),-1.9% (inactive),5.8% (active),-10.5% (inactive),,
CCN(CC)CC1CCCCN1CC(=O)N1c2ccccc2C(=O)Nc2cccnc21 (centres undefined),84.2% (inactive),71.2%,1.04 (inactive),-2.77% (inactive),-2.41% (inactive),1.04 (inactive),-0.131 (inactive),6.3% (inactive),1.6%,4% (inactive),-12.6% (inactive),-28.2% (inactive),7.7% (inactive),1.17% (inactive),-3.8% (inactive),6.8% (inactive),,
CC(C)NCC(O)COc1ccc(COCCOC(C)C)cc1 (centres undefined),,,1.04 (inactive),1.19% (inactive),-0.1% (inactive),0.94 (inactive),-0.164 (inactive),0.8% (inactive),1.2%,1.2% (inactive),6.2% (inactive),-2.7% (inactive),-1.1% (inactive),-3.93% (inactive),0% (inactive),-4.5% (inactive),2% (inactive),1 (inactive)
CN1CCC(=C2c3ccccc3C=Cc3ccccc32)CC1,,,0.97 (inactive),-2.84% (inactive),-0.39% (inactive),0.96 (inactive),-0.162 (inactive),3.3% (inactive),1.3%,0.2% (inactive),48.8% (inactive),43.3% (active),11.9% (inactive),39% (inactive),100% (active),31.8% (inactive),-1% (inactive),1 (inactive)
